“And” between values parts separate entries of the source, which are not always exact repeats. Identical values can stand only once. Results filed as inconclusive are left out. Unmarked numbers belong to inactive results. The source made the active and inactive calls. The call rests on the fitted dose curve; in most records, active means well fitted cell-killing curve with a large enough effect in the repeat runs; inconclusive means weak or mixed curves, or effect the other way; inactive means flat fitted curve, though single readings scatter.
assay: qHTS RealTime-Glo MT Cell Viability Assay in HEK293 cells - 40 hour (AID 1224874); settings: RealTime-Glo luminescence; max response: hits give low values; further: nearly all actives have a fitted effect of over 50% in size
Text: U.S. Tox21 Program National Center for Advancing Translational Sciences [NCATS] NIH Chemical Genomics Center [NCGC] U.S. Environmental Protection Agency [EPA] National Institutes of Environmental Health Sciences [NIEHS] National Toxicology Program [NTP] U.S. Food and Drug Administration [FDA] Tox21 Assay Overview: Measure of cell viability is critical in the cell-base assay. Analysis of cell viability is necessary for the characterization of cell responses to cytotoxic drugs and environmental stress. A RealTime-Glo MT Cell Viability Assay to monitor cell viability in real time of continues cell culture during 40 hours of compound treatment was used to screen Tox21 10K library compounds in Hek293 cells. The RealTime-Glo MT Cell Viability Assay is a nonlytic, homogeneous, bioluminescent method to measure cell viability in real time using a simple, plate-based method. The assay involves adding NanoLuc luciferase and a cell-permeant prosubstrate to cells in culture. Viable cells reduce the proprietary prosubstrate to generate a substrate for NanoLuc luciferase. This substrate diffuses from cells into the surrounding culture medium, where it is rapidly used by the NanoLuc Enzyme to produce a luminescent signal. The signal correlates with the number of viable cells, making the assay well suited for cytotoxicity studies.
Tox21 Assay Protocol Summary: The mixture of Hek293 cell suspension and reagents were dispensed at 600cells/6 ul/well in 1536-well tissue culture treated black solid bottom plates using a Multidrop dispenser. After the assay plates were incubated at a 37 C/5% CO2 incubator for 5 hours, 23 nL of compounds dissolved in DMSO, positive and negative controls was transferred to the assay plate by a pintool work station. The plates were incubated at 37 C for 40 hours. The luminescence intensity were measured at 0h, 8h, 16h, 24h, 32h and 40h time points using ViewLux plate reader during compound treatment.
On the % scale 0 is the no-effect control and ±100 the full control effect; potency means the concentration at half of the fitted maximal effect.

| Structure (SMILES) | max response | Potency |
| --- | --- | --- |
| S=C=S | 6.94% |  |
| COc1cc(CC(C)N)cc(OC)c1OC (stereo not given) | -3.07% |  |
| CN1C(=O)COc2c(C(=O)NC3CN4CCC3CC4)cc(Cl)cc21 (stereo not given) | 3.5% |  |
| N#CN=C1SCCN1Cc1ccc(Cl)nc1 | -3.59% |  |
| Brc1c(Br)c(Br)c(Br)c(Br)c1Br | 23.1% |  |
| C/C(=N\NC(=O)Nc1cc(F)cc(F)c1)c1ncccc1C(=O)O | -7.58% and 0.112% |  |
| O=CCCl | 6.03% |  |
| CC(Cl)(Cl)Cl | -1.28% |  |
| COC(=O)[C@@H](N)CCCN/C(N)=N/[N+](=O)[O-] | 6.22% |  |
| c1cncc([C@@H]2CCCCN2)c1 | 9.53% |  |
| O=C(Cl)c1ccccc1 | -3.78% |  |
| COP(=O)(OC)O/C(C)=C/C(=O)N(C)C | 13.5% |  |
| CN=CNc1ccc(C)cc1C | 5.53% |  |
| CCOC(=O)c1ncn2c1CN(C)C(=O)c1c(I)cccc1-2 | 1.2% |  |
| CCCC(C)C1(CC)C(=O)N=C(S)NC1=O (stereo not given) | 1.79% |  |
| CC(C)N(Cc1ccccc1)C(=O)C(C)(C)C | -9.28% |  |
| Nc1c(Cl)c(F)nc(OCC(=O)O)c1Cl | 2.97% |  |
| ClCCN1CCCC1 | 8.04% |  |
| CC(C)[N+](C)(CCC(C(N)=O)(c1ccccc1)c1ccccc1)C(C)C | -2.84% |  |
| O=C(NC(O)C(Cl)(Cl)Cl)NC(O)C(Cl)(Cl)Cl (stereo not given) | 0.623% |  |

| Structure (SMILES) | max response | Potency |
| --- | --- | --- |
| CCN(CCO)CCn1c(Cc2ccccc2)nc2c1c(=O)n(C)c(=O)n2C | -42.2% |  |
| CCC(C)(C#N)N=NC(C)(C#N)CC (stereo not given) | 2.46% |  |
| O=C/C=C/c1ccco1 | 3.04% |  |
| C=C1CC[C@@]2(O)[C@H]3Cc4ccc(O)c5c4[C@@]2(CCN3CC2CC2)[C@H]1O5 | 9.06% |  |
| Cc1ccc(Cl)c(O)c1 | 1.02% |  |
| CNC(=O)NC(O)C(Cl)(Cl)Cl (stereo not given) | 9.22% |  |
| O=C1CCCCC1Cl (stereo not given) | 11.3% |  |
| COC(=O)c1ccccc1CS(=O)(=O)NC(=O)Nc1nc(OC)cc(OC)n1 | 1.53% |  |
| NC(=O)CS(=O)C(c1ccccc1)c1ccccc1 (stereo not given) | -4.1% |  |
| N=C(N)[Se] | -7.73% |  |
| CC(C)[C@]12CC(=O)[C@H](C)[C@H]1C2 | -4.49% |  |
| O=c1[nH]oc2c1CCNC2 | 5.54% |  |
| CCOC(=O)NC(C)(C)Cc1ccc(Cl)cc1 | 0.66% |  |
| CCOC1Oc2ccc(OS(C)(=O)=O)cc2C1(C)C (stereo not given) |  | 34.4 µM (active) |
| CC(C)NCC(O)c1ccc([N+](=O)[O-])cc1 (stereo not given) | 6.95% |  |
| O=C(O)CBr | -0.861% |  |
| CCC1(c2ccccc2)C(=O)N(COC)C(=O)N(COC)C1=O | 2.07% |  |
| CC(Cc1ccccc1)NCCCCl (stereo not given) | 5.94% |  |
| CCSC(=O)Cl | 15.5% |  |
| CCOP(=O)(CN(CCO)CCO)OCC | 1.2% |  |

Reference: PubChem BioAssay (Tox21)
